Pf apPOL block – Pf-apPOL DNA polymerase inhibition | 210,000 compounds, 0.25% hits | AID 1794808 | Recombinant Pf-apPOL, molecular beacon fluorescence, 1.5 h | inhibition, % at 10 µM
mHTT CaM bind – inhibitors of human mutant huntingtin-calmodulin interaction; P42858; AlphaScreen His-mHTT/GST-CaM binding, luminescence; inhibition, % at 15 µM; 190,000 compounds, 3.6% hits;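 further: 0% = both proteins with DMSO and 100% = one protein alone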
* hit, by the source's call; nt = no result shown. Shown are actives, neighbours in structure and some others; about 3.5% of the full set was active somewhere. No stated cut-off is given here; in the data, active means inhibition above about 50%; inactive means the rest.

SMILES	Pf apPOL block	mHTT CaM bind
O=C(Nc1cccc(F)c1)N1CCC2(CC1)Nc1ccccc1-n1cccc12	2.1	70.8*
O=C1C=CC(=NOC(=O)c2ccc([N+](=O)[O-])cc2)C=C1	-9.9	7.0
COc1ccc(OCC2c3cc(OC)c(OC)cc3CCN2C(=O)c2ccc(C)cc2)cc1 (centres undefined)	1.9	77.0*
CCOC(=O)c1ccccc1NC(=O)c1ccc(N2CCCC2)nn1	-4.4	-2.0
Cc1cccc(OCC(=O)N2CCCC2c2nc(-c3cccc(Cl)c3)no2)c1 (centres undefined)	-5.1	78.4*
C=CSc1sc(Cl)c(N2CCCCCC2)c1[N+](=O)[O-]	6.1	43.0
COc1ccc(CCN2C(=O)CSC2c2ccc(Cl)c(Cl)c2)cc1OC (centres undefined)	4.3	100.0*
Cc1ccc(-c2nccn3cc(C(=O)N4CCC(C)CC4)nc23)cc1	5.4	-1.2
Cc1cc(C)c(S(=O)(=O)N=C2C=CC(=O)C=C2)c(C)c1	-3.5	39.0
CC1C(=O)N2CCCc3cc(NC(=O)C(=O)NCCc4c[nH]c5ccccc45)cc1c32 (centres undefined)	-7.9	76.5*
Oc1ccc(C2CC(c3ccccc3O)=NN2)cc1 (centres undefined)	-1.3	96.0*
CCCc1[nH]nc(-c2ccccc2)c1NC(=O)C1CC1	-6.0	12.9
COC(=O)c1ccc(Cl)cc1NC(=O)N1CCN(C)c2ccccc21	-2.9	48.2
Cc1cccc(CN2CCCC(C(=O)N3CCCCCC3)C2)c1 (centres undefined)	-2.1	1.1
COc1ccccc1N=C(N)N	-0.9	-2.9
O=C(O)c1ccc(/C=C/c2ccc3cccc(O)c3n2)cc1	5.2	7.1
COc1cc(C2(c3ccc(O)c(OC)c3)C(=O)Nc3c(C)cc(Br)cc32)ccc1O	3.4	59.6*
